In the supplement of paper PMC11417369:
± gives the standard deviation of the averaged measurements. The full ranking holds about 25,000 sequences; the median of “ln(normalized median fluorescence intensity)” is about 10, and the highest 2% start at about 12. Shown is part of a subset that was picked to be rich in the highest values.

The sequences below were run on PfAP2-G AP2 domain (GST-tagged) (assay: gcPBM binding intensity (ln(normalized median fluorescence intensity)); higher = stronger DNA binding).
In short: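 In this array assay, P. falciparum DNA-binding domains with a GST tag, expressed in E. coli, were applied for 1 h to primer-extended double-stranded 36-bp intergenic genomic probes and negative controls on an Agilent 4 × 180k array. Bound protein was visualised with Alexa488 anti-GST antibody at 488 nm. Binding intensity is the highest Masliner-normalised natural-log median intensity across replicate spots of either probe orientation.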

Row | Sequence | gcPBM binding intensity (ln)
1 | AGGTCTATATAATAAGTGCATTTTTTTTTTTTTTTT [GTGCAC_site9664] | 10.2 ± 0.26
2 | TTTTTGTATTCTACCTTAACAATCTTAAAGATTTTT [CACACA_negctrl_site1157] | 9.97 ± 0.11
3 | AATAATATTTAATACGCACACAATAATAATATAAAA [CACACA_site1763] | 10.4 ± 0.32
4 | ATAATAATATTGTGTACACAATAATTTGTCAAATCA [CACACA_site6019] | 11.7 ± 0.86
5 | TATATTTATTCCTGTTGTACTTTATATTATTTTTTT [XGTACX_site1415] | 11.3 ± 0.6
6 | TCCTTAAAATATGGTTGTACGTACATCCTAGGTGTT [XGTACX_site7068] | 11.7 ± 0.97
7 | GTATGTATATATGTATGTACTTATGTATCATTATTA [XGTACX_site2438] | 11.2 ± 0.83
8 | ATATATATGGTCATTTGTACATATCGTGAGAGCTGC [XGTACX_site4117] | 11 ± 0.49
9 | AAAAAAAAAAAAAAAGGTACAGTAAAAAATTCCTCT [XGTACX_site5947] | 11.7 ± 0.98
10 | TTTTTATTTGGTTGTGTACACATATATATATATATA [CACACA_site5844] | 11.6 ± 0.94
11 | GAATAAATAAGATACGTACACACATATACAAAATAT [CACACA_site3660] | 11.7 ± 1.1
12 | TTAAGAAAAAAAAAAAGTACACACATATAATATATA [XGTACX_site6268] | 11.6 ± 1
13 | TACATACACAAATACACACACAAATACATACACAAA [CACACA_site704] | 10.2 ± 0.41
14 | TTATTTCTACCTTTTTGTACACATTATTATGAAACC [XGTACX_site5325] | 11.3 ± 0.81
15 | AATTCTTTTTTCAACACACACACACCCGAAAATATA [CACACA_site3111] | 10.3 ± 0.28
16 | TTTTTATAAAAATTATTAAAAAAATTATTTATAGCT [CACACA_negctrl_site265] | 9.54 ± 0.12
17 | GTAATTTTAAAGAAAAGTACACATTTATTAATTATT [XGTACX_site4468] | 11.5 ± 1.2
18 | CGGATCTATAAGTGTACACAATCTAGCGAAAAGTTT [CACACA_site4932] | 11.6 ± 1
19 | ATATAAGAACAAAATTGTACATAAATATTTATATAA [XGTACX_site7404] | 10.8 ± 0.54
20 | GATATATGTATAATAACGCACACTACAAAAATAAAA [CACACA_site2100] | 10.3 ± 0.33
21 | TATGATATAATTATGTGTACACAATTTTTTTTTTTT [XGTACX_site1084] | 11.6 ± 0.8
22 | TTTATACACAAAAAATGTACATATATATAATGAATT [XGTACX_site1195] | 11.2 ± 0.72
23 | AAAGAATTTAAATATTGTACGCAATATATAAAAAAA [XGTACX_site7616] | 11.5 ± 0.92

Row | Sequence | gcPBM binding intensity (ln)
24 | TTCTGTGTGTATTGGCGTACAATTATTTTGCCTACA [XGTACX_site205] | 11.7 ± 0.83
25 | TTTATTAAAACAAAATGTACACACATATAATTTAAT [XGTACX_site1637] | 11.2 ± 0.68
26 | TATAATAATAATTATTGTACGATTAGGTTAATTCAT [XGTACX_site1984] | 11.1 ± 0.7
27 | ATGTGTATATATTATTGTACATATATATATATATAT [XGTACX_site4627] | 11.2 ± 0.82
28 | AATATATATGAAAAAAGTACTCAAGGAATAAAAAAA [XGTACX_site7720] | 11.3 ± 0.67
29 | AAAAAAAATGAAAGGTGTACACATACAAACATAGAA [XGTACX_site3517] | 11.7 ± 0.88
30 | ATGTTATATATGTATTGTACGTATTTTGTATATTAT [XGTACX_site6607] | 11.6 ± 1.1
31 | GTAAACAATTATGAACGTACATAAAATAAATGAACA [XGTACX_site7159] | 11.3 ± 0.85
32 | TAATATTTATAAAATAGTACACAGAAAAAGCATTTT [XGTACX_site8948] | 11.4 ± 0.88
33 | CATATTAATATTATGGGTACATATAAATTTACATTC [XGTACX_site687] | 11.4 ± 0.83
34 | TTATTTTTTTATTCATGTACACAAGAACATTTCATT [XGTACX_site5744] | 11.3 ± 0.67
35 | TTTCATTTAGCTTTTACACACTATATATTATTGATT [CACACA_site16] | 9.82 ± 0.11
36 | TAAATTATTTATAAAGCACACAAGAAAAAATAAAAT [CACACA_site2132] | 10.2 ± 0.092
37 | AAAAAAAAAAAAAAAAGTACACAGTAGAATTAAATG [XGTACX_site1843] | 11.7 ± 0.92
38 | GGTGATATAATATATACATGCACATATATATTATTA [TGCATGCA_site970] | 9.9 ± 0.042
39 | AATATATATATTTAAGTGCATAATATTGTAATATTA | 9.91 ± 0.028
40 | TTTTTTTTTTTTTTTACACACACAAAATATTATATG [CACACA_site2471] | 9.99 ± 0.38
41 | TGTGTAGCTAGGGGGTTGCTAATTTTTGTTTTGACC [CACACA_negctrl_site634] | 10.9 ± 0.57
42 | TAATAATAAAAAATACGTACATATTATTTATATATG [XGTACX_site853] | 11.4 ± 0.76
43 | CCATATATTTGGTATAGTACTTTTTATTTTATTTCA [XGTACX_site8933] | 11.1 ± 0.5
44 | TTTTAAAGAAAAAAATGTACAAAATTTTTATTTTAA [XGTACX_site1496] | 10.6 ± 0.35
45 | TATATATATATTTATACACACATTAGTGTATACATG [CACACA_site2950] | 10.3 ± 0.22
